In PubChem BioAssay AID463173 (ICCB-Longwood Screening Facility, Harvard Medical School, 2010):
About 4,300 (8.3%) of roughly 52,000 compounds were called active. This is one part of a sample in which actives are shown more often than they occur. Values without a mark were called inactive. Cut-off read from the data, not from the text of the source: active = survival mostly below about 52% (no sharp cut-off); inactive = mostly above about 56%.

tested on: DeltatarO mutant; experiment: S. aureus survival, RN4220 and DeltatarO strains – OD600, teichoic acid synthesis inhibitors, primary screen (AID 463173); settings: S. aureus RN4220 wild type/DeltatarO growth, OD600, 18 h, stronger effect = lower value, screened at 18.75 µg/mL (by protocol)

Structure (SMILES)	survival
CCOc1ccc2oc(=O)cc(CN3CCN(C(=O)c4cccc(F)c4)CC3)c2c1	31% (active)
COc1ccc(OCc2ccc(-c3nc(C#N)c(NCc4cccnc4)o3)o2)cc1	56%
CC1=C(c2ccc(C)cc2)S(=O)(=O)N(Cc2ccc(C(=O)NCc3ccccc3F)cc2)C1=O	80%
CN1CCN(Cc2c(O)ccc3cc(-c4ccccc4)c(=O)oc23)CC1	105%
Cc1cccc(-c2nc(CCNC(=O)c3ccco3)cs2)c1	-5% (active)
COc1ccc(-c2cn(-c3ccc(C)cc3)c(S(=O)(=O)CC(=O)Nc3ccc(F)cc3)n2)cc1	150%
O=C(Nc1cccc(C(F)(F)F)c1)c1ccc2snnc2c1	111%
Cc1ccc(Cl)cc1N1CCN(c2ncnc3onc(C)c23)CC1	52% (active)
Cc1cccc(C)c1Nc1c(-c2ccc(O)cc2)nc2sccn12	28% (active)
CN(C)c1ccc(C(CNS(=O)(=O)c2ccc(F)cc2)N2CCc3ccccc32)cc1 (stereo not drawn)	32% (active)
COc1ccc(CNC(=O)c2ccc(NC(=O)N3CCSc4ccccc43)cc2)cc1	56%
COc1ccc(CNC(=O)Cn2ncc3c([nH]c4ccccc43)c2=O)cc1	91%
Cc1ccc2nc(Cl)c3cc(C(=O)N4CCCCC4C)sc3c2c1 (stereo not drawn)	23% (active)
O=C1CCC(=O)N1CC(=O)N1CCCc2ccccc21	85%
CCc1ccc(CNC(=O)C2CCN(c3nnc(-n4c(C)ccc4C)s3)CC2)cc1	86%
COc1ccc(CN2CCN(c3ncnc4sc5c(c34)CCCC5)CC2)cc1F	33% (active)
CCOc1cccc2sc(NC(=O)c3ccc(S(=O)(=O)N4CCc5ccccc54)cc3)nc12	71%
Cc1ccc2oc(-c3ccc(NC(=O)CCC(=O)O)cc3)nc2c1	86%
CCOc1ccc(-n2c(SCC(=O)N3CCCC3)nc3c([nH]c4ccccc43)c2=O)cc1	98%
CCN(CCCNC(=O)c1cc2c(=O)n(CC)c3ccccc3c2s1)c1ccccc1	47% (active)
Cc1cc(C)c2c(=O)cc(C(=O)Nc3ccccc3Cl)oc2c1	62%
COCCN1C(=O)c2[nH]nc(-c3c(C)cc(C)cc3O)c2C1c1cccc(O)c1 (stereo not drawn)	57%
O=S(=O)(c1ccccc1)c1nc(-c2ccc(F)cc2)oc1NCc1ccccc1	67%
COc1ccc(Nc2cc(C(=O)NCCCN3CCN(c4ccccc4F)CC3)c3ccccc3n2)c(OC)c1	48% (active)
Cc1ccc(Cn2c(=O)n(Cc3ccccc3Cl)c(=O)c3cccnc32)cc1	69%
CCc1ccc(NC(=O)C2CCCN2S(=O)(=O)c2ccc3nc(-c4ccccc4)[nH]c3c2)cc1 (stereo not drawn)	82%

Structure (SMILES)	survival
CCCNS(=O)(=O)c1ccc(CCC(=O)NCC2CCCO2)cc1 (stereo not drawn)	89%
O=S1(=O)CCC(NCc2ccccc2)C1 (stereo not drawn)	89%
CCOc1ccc(NC(=O)CSc2c3c(nc4ccccc24)CCCC3)cc1	88%
CCS(=O)(=O)N1CCc2cc(C(=O)N3CCN(c4ccccc4)CC3)ccc21	69%
COc1ccc(Cn2c(C(=O)O)c(CNCc3cccs3)c3ccc(C)cc32)cc1	89%
COc1ccccc1CCNC(=O)c1cccn1-c1nnc(N2CCCCC2)s1	95%
O=c1ccc2cc(S(=O)(=O)Nc3ccc(F)c(Cl)c3)ccc2[nH]1	89%
CCOC(=O)c1cc(OC(=O)c2cc(OC)c(OC)c(OC)c2)n(-c2ccccc2)n1	54% (active)
Cc1cccc(CCNC(=O)c2nc(-c3ccc(Cl)cc3)n3c2CCCCC3)c1	89%
COc1ccc2c(c1)c1c(c(=O)n(-c3ccccc3C)c(=O)n1Cc1cccc(C(F)(F)F)c1)n2C	94%
CCOc1ccc(NS(=O)(=O)c2ccc3[nH]cc(C(=O)NC4CCCC4)c(=O)c3c2)cc1	39% (active)
CCc1ccccc1NC(=O)N1CCN(C(=O)c2nsc3ccccc23)CC1	17% (active)
c1ccc(Nc2nc(-c3ccncc3)cs2)cc1	100%
CCCCn1cc(S(=O)(=O)c2ccc(Cl)cc2)c(=O)c2cc(F)c(N3CCCC(C)C3)cc21 (stereo not drawn)	117%
CCc1nnc(NC(=O)c2nc(SCc3ccc(F)cc3)ncc2Cl)s1	29% (active)
CN(C1CCCCC1)S(=O)(=O)c1ccc(C(=O)Nc2sc3c(c2C(N)=O)CC(C)(C)NC3(C)C)cc1	84%
COc1cccc(CN2C(=O)c3ccccc3Sc3ccc(C(=O)NCc4ccccc4)cc32)c1	80%
CCOC(=O)c1ccccc1NS(=O)(=O)c1ccc(N2CCCCS2(=O)=O)cc1	90%
O=C(Nc1ccccc1)N(Cc1cccc(Cl)c1)c1ccccn1	37% (active)
COc1ccc(OC)c(CCNC(=O)CCCn2c(=O)c3cccn3c3ccccc32)c1	77%
CCCCNC(=O)c1ccc2c(c1)N(Cc1ccc(F)cc1)C(=O)c1ccccc1S2=O (stereo not drawn)	65%
COc1ccccc1NC(=O)c1ccccc1C(=O)O	82%
COc1cccc(CNC(=O)c2nn(-c3ccccc3Cl)nc2CO)c1	85%
CCOc1ccc(CN(C(=O)c2nc(SC)ncc2Cl)C2CCS(=O)(=O)C2)cc1 (stereo not drawn)	88%
Cc1ccc(C)c(Cn2c(=O)n(CCCC(=O)NCc3ccc4c(c3)OCO4)c(=O)c3sccc32)c1	74%
COc1ccccc1-c1cc(C(F)(F)F)nc(S(=O)(=O)CCCC(=O)Nc2cc(OC)c(OC)c(OC)c2)n1	134%

Structure (SMILES)	survival
COc1ccc(N2CCN(CCCNC(=O)c3ccc4nc(N5CCCCC5)sc4c3)CC2)cc1	78%
O=C(c1cnc2c(c1)COc1ccccc1-2)c1ccccc1O	3% (active)
CCCCN(C)CC(O)Cn1cc(/C=C/C(=O)c2ccc(OCC)cc2)c2ccccc21 (stereo not drawn)	6% (active)
CCSc1ncc(Cl)c(C(=O)Nc2c(C(=O)c3ccccc3)oc3ccccc23)n1	79%
CCCn1c2ccccc2c2cnn(CC(=O)NC(CCSC)C(=O)OC)c(=O)c21 (stereo not drawn)	124%
Cc1ccc(N(Cc2cccs2)C(=O)C(C)Oc2ccc(Cl)c(C)c2)cc1 (stereo not drawn)	58%
Cn1c(=O)c2c(nc(N3CCOCC3)n2Cc2ccccc2Cl)n(C)c1=O	46% (active)
CN1CCc2nc3sc(C(=O)c4ccc(F)cc4)c(N)c3cc2C1	71%
COc1cc2nc(NCCC(C)C)n3nc(-c4ccccc4)nc3c2cc1OC	49%
COc1ccc(CCNc2ncnc3onc(C)c23)c(OC)c1	100%
COc1ccc(CNC(=O)C2CCCN(C(=O)c3cnn(-c4ccc(F)cc4)c3-n3cccc3)C2)cc1 (stereo not drawn)	86%
COC(=O)c1cnc(N2CCN(c3ccccc3F)CC2)c2ccccc12	86%
O=C(Nc1c(-c2ccc(F)cc2)nc2ccccn12)c1cccc(F)c1	146%
Cc1c(-c2ccccc2)nc2ccccc2c1C(=O)O	95%
CCC(C(=O)Nc1cccc(Cl)c1C)n1nc(C)c2sc3ccccc3c2c1=O (stereo not drawn)	72%
O=C(c1cccs1)c1cn(CCOc2ccccc2F)c2ccccc12	104%
CCOc1ccccc1NC(=O)C(=O)NCC(c1cccnc1)N1CCN(c2ccccc2)CC1 (stereo not drawn)	54%
Cc1ccc(S(=O)(=O)c2nc(-c3cccc(Cl)c3)oc2NCc2ccccc2)cc1	168%
O=C(N/N=C1/CSC(=O)N1Cc1cccs1)c1cccs1	75%
CC(C)c1nc2ccccc2c(=O)[nH]1	91%
CCOc1ccc(-n2cc(-c3ccccc3)c3c(NC4CCCC4)ncnc32)cc1	104%
COc1cccc(-n2cc(C(=O)Nc3cccc(C(F)(F)F)c3)c3ccccc3c2=O)c1	61%
COc1ccc2oc(=O)cc(CN3CCN(c4ccccc4F)CC3)c2c1	72%
CCCCN1CC(c2nc3ccccc3n2CCCCOc2ccc(C)cc2C)CC1=O (stereo not drawn)	13% (active)
COc1ccc(NC(=O)CSc2nc3ccccc3n2CC(=O)NCc2ccc(F)cc2)cc1	-5% (active)
COc1ccc2c(c1)CC(C(=O)NCCN1CCN(c3cccc(C)c3C)CC1)CO2 (stereo not drawn)	76%

Structure (SMILES)	survival
CCc1nn2c(=O)cc(COC(=O)c3ccccc3NC(=O)c3ccc(C(C)(C)C)cc3)nc2s1	91%
CCOc1ccc(-c2cc(-c3nc(-c4cc(OC)c(OC)c(OC)c4)no3)[nH]n2)cc1Cl	96%
Cc1ccc2c(c1C)NC(C(=O)O)C1CC=CC21 (stereo not drawn)	85%
O=C(CSc1nc(-c2ccco2)cc(C(F)(F)F)n1)N1CCCC1	79%
Cc1ccc(S(=O)(=O)N(CC(O)Cn2c3ccccc3c3ccccc32)c2cccc(C(=O)N(C)C)c2)cc1 (stereo not drawn)	54%
CN(C)c1ccc(-c2nc3ccccn3c2Nc2ccc3c(c2)OCCO3)cc1	81%
Cc1cccc(C)c1Nc1c(-c2ccsc2)nc2ccc(Cl)cn12	80%
CCCCn1c(=NC(=O)c2cc3ccccc3o2)c(C(=O)OCC)cc2c(=O)n3ccccc3nc21	107%
COc1cc(C)ccc1OCCn1c(-c2ccc(Cl)cc2)nc2ccccc2c1=O	62%
Cc1ccc(CNC(=O)Cn2c(=O)n(-c3ccc(C)c(F)c3)c(=O)c3sc4ccccc4c32)cc1	75%
Cc1ccc(NC(=O)Cn2nc(-c3ccc(Cl)cc3)c3ccccc3c2=O)cc1	38% (active)
Cc1nc2ccc(S(=O)(=O)CCC(=O)Nc3ccc(Cl)cc3)cc2s1	44%
Cc1ccc(Cn2c(=O)n(Cc3ccccc3)c(=O)c3oc4ccccc4c32)cc1	69%
CCOc1ccccc1NC(=O)c1sc2nc3c(cc2c1N)CN(Cc1ccccc1)CC3	63%
COc1ccc(CC(=O)Nc2sc3c(c2C(=O)Nc2ccccc2)CCCCC3)cc1	68%
Cc1ccc(S(=O)(=O)NC2CCCCC2)c2nsnc12	78%
N/C(=N/OC(=O)c1ccccc1)c1ccccn1	87%
Cc1ccccc1CN1CCc2nc(N3CCN(c4ncccn4)CC3)ncc2C1	88%
O=C(CSc1ncc2c(n1)-c1cc(Cl)ccc1N(Cc1ccccc1)S2(=O)=O)NCc1ccccc1	89%
Cc1ccc(CNC(=O)C(=O)NCC(c2cccs2)S(=O)(=O)c2ccc(C)cc2)cc1 (stereo not drawn)	98%
COc1ccc(Cl)cc1NC(=O)C1CCN(S(=O)(=O)c2ccc(F)cc2)CC1	43% (active)
COc1cccc(NC(=O)CSc2nnc3scc(-c4ccc(Cl)cc4)n23)c1	52%
O=S(=O)(Nc1cccc(C(F)(F)F)c1)c1ccc(-c2cnc(C3CC3)o2)cc1	91%
O=C(Nc1ccc(F)cc1F)C1CCN(S(=O)(=O)c2ccc3[nH]c(=O)ccc3c2)CC1	83%
CCOc1ccc(C(=O)NCCc2sc(-c3ccc(C)cc3)nc2C)cc1	-1% (active)
